Among the data in ChEMBL document CHEMBL1157539, “Thousands of chemical starting points for antimalarial lead identification” (Nature, 2010) are Inhibition values, retold here.

One may read the Inhibition as the percentage by which the read-out fell short of the control.

The assay concerns Plasmodium falciparum. As to the kind of experiment: GSK_TCMDC: Inhibition of Plasmodium falciparum Dd2 in whole red blood cells, using parasite LDH activity as an index of growth. Test compounds present at 2uM. The class given is functional.
Compound `Cc1noc(C)c1-c1ccc(C(=C2CCCCCC2)c2ccc(O)cc2)cc1` showed an Inhibition of 96%.
Then `COc1ccc(C2N=C(N)N=C(N)N2c2ccc(Cl)cc2)cc1OC.Cl` (stereo not given), with 4%; and `N=C(N)Nc1nc(-c2cccc(NC(=O)NCCc3c[nH]c4ccc(OCc5ccccc5)cc34)c2)cs1`, with 30%.
In turn, `CC1CN(Cc2ccc(-c3ccc(-c4nc5cc(F)ccc5[nH]4)cc3)cc2)CC(C)O1.O=C(O)C(F)(F)F` (stereo not given) showed an Inhibition of 93%.
Next, `COc1ccc(NC(=O)/C=C/c2cc(Br)ccc2F)cc1OCCN(C(C)C)C(C)C.O=C(O)C(F)(F)F`: 14%; `COc1c(C2=CCN(CCCCNC(=O)c3ccc(-c4ccc(C#N)cc4)cc3)CC2)c(C)cc2c1C(C)(C)CCC2(C)C`: 88%.
Next, `CS(=O)(=O)Nc1cccc(-c2cnc3[nH]cc(-c4cccc(CN)c4)c3c2)c1`: 82%; `Cc1cccc(OCC2CCN(c3ncc(C(=O)NC4CC4)cc3Cl)CC2)c1`: 78%; `Br.CCc1c(CCNCCCCCCNCCc2ccc(Br)cc2)ccc(O)c1O`: 1%.
For `FC(F)(F)c1ccc2[nH]ccc(=NN=CC=Cc3ccccc3)c2c1`, the Inhibition is listed as 9%.
Next, `C=C[C@H]1CN2CC[C@H]1C[C@H]2[C@H](O)c1ccnc2ccc(OC)cc12.O.O=S(=O)(O)O`: 22%; `CN(C)CCCOc1cccc(NC(=O)Nc2ccc(-c3ccccc3)cc2)c1.O=C(O)C(F)(F)F`: 14%.
For `CN(C)c1ccc(CN2CCC(CNC(=O)c3cc(-c4cccc(F)c4)cs3)C2)cc1.O=C(O)C(F)(F)F` (stereo not given), the Inhibition was 13%.
Then `Cl.O=C(NCCCCN1CCC(c2ccc(OC(F)(F)F)cc2)CC1)c1ccc(NC(=O)c2ccc(Cl)cc2)cc1`, with 98%; and `Cl.Oc1ccc(CCNc2nc(NCCCOc3ccccc3-c3ccc(C(F)(F)F)cc3)nc(N3CCNCC3)n2)cc1`, with 49%; and `COc1cc2ccccc2c(OC)c1CNCCCCCCNCc1c(OC)cc2ccccc2c1OC.CS(=O)(=O)O`, with 91%.
In turn, `COc1ccc(-c2cc(C(=O)N[C@@H](Cc3ccccc3)C(=O)NCCN3CCCCC3)ccc2O)cc1` registered an Inhibition of 0%.
Next, `CN(C)c1ccc(-c2ccc(C(=O)NC3CCN(Cc4ccc(F)cc4)CC3)s2)cc1.O=C(O)C(F)(F)F`: 19%; `O=C(Nc1ccc(-c2nc3ccccc3[nH]2)cc1)C1CCN(Cc2cccc(F)c2F)CC1`: 51%; `COc1ccc(OC)c(NC(=O)CSc2nc(-c3ccccc3Cl)ns2)c1`: 32%.
Then `COc1ccc(CN2CCCC(C(=O)c3ccc(C(F)(F)F)cc3)C2)c(O)c1` (stereo not given), with 88%; and `COc1ccc2nccc(N3CCC(NCCNS(=O)(=O)c4ccc5c(c4)NC(=O)CS5)C3)c2n1.Cl` (stereo not given), with 18%.
Next, `COc1ccc(-c2cccc(NC(=O)c3ccc(F)cc3)c2)cc1CN1CCCN(C)CC1.O=C(O)C(F)(F)F`: 35%; `CCOC(=O)NOC(C(=O)O)c1ccccc1` (stereo not given): 17%; `Cc1cccc2nc(-c3cccc(-c4ccc(NC(=O)Nc5ccsc5)cc4)c3)[nH]c12`: 99%.
Compound `CN(Cc1ccc(-c2ccc(C(F)(F)F)cc2)cc1)C(=O)Cn1c(CCc2cccc(F)c2F)cc(=O)c2ccc(OCCCN3CCCCC3)cc21.O=C(O)C(O)C(O)C(=O)O` returned an Inhibition of 90%.
Next, `CC(C)C[C@H](NC(=O)OC(C)(C)C)C(=O)Nc1ccc(Cc2ccc(NC(=O)[C@H](CC(C)C)NC(=O)OC(C)(C)C)cc2)cc1`: 88%; `Cc1cccc2nc(-c3ccc(-c4ccc(NC(=O)Nc5ccc(F)c(F)c5F)cc4)s3)[nH]c12`: 99%.
Next, `Cc1cccc2nc(-c3ccc(-c4ccc(CN5CCN(CCC#N)CC5)cc4)cc3)[nH]c12.O=C(O)C(F)(F)F`: 27%; `COc1ccc(CCn2c(=N)c(C(=O)NCc3ccccc3)cc3c(=O)n4ccccc4nc32)cc1`: 18%; `CCCCN(CCCC)Cc1cc2ccccc2cc1O.Cl`: 98%.
Next, `O=C(Nc1ccc2c(c1)CCN(C1CCC1)CC2)c1cn(-c2ccccc2)nc1-c1ccccc1.O=C(O)C(F)(F)F`: 10%; `Cc1cc(NC2CCCC2)nc(Nc2ccccc2C)n1`: 20%.
Take `Cc1ccc(Oc2ncccc2C(=O)Nc2cccc3cccnc23)c(C)c1`: the Inhibition was 76%.
Next, `O=C(Nc1cccc(-c2cccc(-c3ccc(F)cc3)n2)c1)c1ccc([N+](=O)[O-])o1`: 42%; `Cc1cccc2nc(-c3ccc(-c4ccc(CNCC5CCCO5)cc4)cc3)[nH]c12.O=C(O)C(F)(F)F` (stereo not given): 81%.
Next, `Cc1noc(-c2ccccc2)c1NC(=O)NC1CCN(CCCCCNC(=O)/C=C/c2ccc(Cl)c(Cl)c2)CC1`: 0%.
With `COc1cccc2c(N/N=C/c3ccccc3[N+](=O)[O-])cc(C)nc12`, the Inhibition worked out at 32%.
The compound `COc1cc(-c2nc(C(C)(C)CN)[nH]c2-c2ccncc2)ccc1Br.Cl` gave an Inhibition of 95%.
Then `CCC(C)CN1CCCN(c2ccc(NC(=O)c3cccs3)cc2)CC1.O=C(O)C(F)(F)F` (stereo not given), with 95%.
